# NS1 inh: qHTS Assay for Inhibitors of Influenza NS1 Protein Function; Potency, µM (top dose mostly 46.1 µM), for the others: at the highest dose activity, positive = more growth; AID 2326, 2010; hit rate 0.4% among 270,000; calls by dose curve; also: actives are rising curves; nearly all actives have a fitted effect of over 50% in size
#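 Compounds were scored for reversing the slow growth caused by influenza A NS1 in S. cerevisiae, measured by optical density at 600 nm. Assay medium contained 2% galactose at pH 6.0; NS1-free yeast of the same strain were the positive control.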
# Pf growth 96h: Primary qHTS for delayed death inhibitors of the malarial parasite plastid, 96 hour incubation | AID 504834, 2011 | P. falciparum luciferase reporter growth, 96 h | hit rate 6.9% among 320,000 | Potency, µM (top dose mostly 28.7 µM), without a hit: at the top dose activity change, negative = inhibition, hits mostly inhibitors; also: % is scaled to controls: 0 for no effect and ±100 for the full control effect
#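 Erythrocytes infected with luciferase-expressing P. falciparum were dispensed at 2% hematocrit and 0.05% parasitemia (final), then incubated with compounds 96 hours at 37 C in 5% CO2. Luminescence after detection reagent addition reported growth.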
# Pf growth 48h: Primary qHTS for delayed death inhibitors of the malarial parasite plastid, 48 hour incubation. P. falciparum luciferase growth in erythrocytes, 48 h. Potency, µM (top dose mostly 28.7 µM), for inactives: at the top dose activity change, negative = inhibition, actives largely listed as inhibitors. hit rate 5.9% among 310,000. AID 504832, 2011; also: % is scaled to controls: 0 for no effect and ±100 for the full control effect
#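 Compounds are pin-transferred into medium, infected erythrocytes (2% hematocrit, 0.1% parasitemia final) are added, and plates sit one parasite generation at 37 C in 5% CO2. Detection reagent is then added and luminescence measured.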
# AMA1 RON2 block: qHTS for Inhibitors of AMA1-RON; Towards Development of Antimalarial Drug Lead: Primary Screen. Plasmodium falciparum AMA1 (3D7) - RON2 peptide interaction. AlphaScreen AMA1-biotinylated RON2 peptide binding. Potency, µM (top dose mostly 58.2 µM), inactives show top-dose activity change, negative = inhibition, usual class: inhibitors. hit rate 0.2% among 360,000;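 also: 0% = vehicle wells and -100% = peptide control; nearly all actives have a fitted effect of over 45% in size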
#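 AMA1 (3D7) with his tag at 25 nM final met compounds first, then biotinylated RON2 peptide at 25 nM; detection used donor plus acceptor beads, 10 µg/mL apiece, read by AlphaScreen after 30 min at room temperature.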
# HCV inhibitor: qHTS Assay for Inhibitors of Hepatitis C Virus (HCV); Huh7.5.1 HCVcc-Cre infection, luciferase reporter, 44 h; Potency, µM (series often up to 41.8 µM), inactives show at the top dose activity change, negative = inhibition, most hits filed as inhibitors; hit rate 3.4% among 340,000; also: % is scaled to controls: 0 for no effect and ±100 for the full control effect
#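 Infectious HCVcc-Cre (~0.5 moi) was added to cells just after compound, with cells seeded 4 h earlier at 1,000 per well. Luciferase activity after 44 h culture reported infection; substrate was incubated 15 min at room temperature before reading.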
# SARS PLP yeast: qHTS of Yeast-based Assay for SARS-CoV PLP | S. cerevisiae expressing SARS-CoV PLpro, growth rescue | Potency, µM (highest dose often 32.9 µM), inactives show top-dose activity, positive = growth rescue, usual class: activators | hit rate 0.19% among 330,000 | AID 485353, 2010; calls by dose curve; also: 0% is about no effect; nearly all actives have a fitted effect of over 55% in size
# An asterisk follows results filed as active; ? = inconclusive; nt = not tested or not shown; [ ] = another dose, or the depositor's remark. Most compounds without a hit are left out; they make up all but 12% or so of the library. Unless noted, calls follow the shape of the dose curve; as a rule, active = well fitted curve in the direction sought with a large enough effect; inconclusive = small, poorly fitted or top-dose-only effect, or another doubt; inactive = no such curve, though single readings can be large; an effect the other way counts as inactive or inconclusive. Potency is read from the fitted curve at half-maximal effect.
SMILES,NS1 inh,Pf growth 96h,Pf growth 48h,AMA1 RON2 block,HCV inhibitor,SARS PLP yeast
N#Cc1ccccc1NC(=O)COc1ccc2c(c1)OCO2,-1%,8.3µM*,121%,-13%,14%,0%
COc1ccc(CNC(=O)CN(c2ccccc2OC)S(=O)(=O)c2cccs2)cc1,nt,nt,nt,14%,-17%,2%
Cc1onc(-c2c(F)cccc2Cl)c1C(=O)ONC(=O)c1ccco1,-2%,8%,6%,0%,7%,-3%
NC(=O)C(C(=O)/C=C/c1ccc(Cl)cc1)=C1SCCS1,-2%,8.3µM*,?,2%,?,0%
CC1NS(=O)(=O)c2cc([N+](=O)[O-])ccc21 (centres undefined),nt,nt,nt,1%,nt,nt
Cc1ccc([N+](=O)[O-])cc1S(=O)(=O)Nc1ccccn1,1%,4%,14%,-1%,9%,2%
COCC1CCCN(Cc2cn(-c3ccccc3)nc2-c2ccc3c(c2)OCO3)C1 (centres undefined),-1%,?,9.3µM*,-21%,3%,0%
Cc1ccc(-c2nnn(CC(=O)NC3CCN(Cc4ccccc4)CC3)n2)cc1,1%,10%,?,13%,22µM*,7%
CC(Oc1ccc(Br)cc1)C(=O)N1CCc2ccccc21 (centres undefined),5%,22%,1.5µM*,36%,5%,3%
CC1=C(C(=O)OC(C)C)C(c2ccc(N(C)C)cc2)C2=C(CC(C)(C)CC2=O)N1 (centres undefined),-25%,-1%,?,-5%,?,9%
COCCCn1c(N)c(C(=O)OCCOC)c2nc3ccccc3nc21,0%,?,-17%,5%,-1%,6%
CN1CCN(c2ccccc2NC(=O)c2sc3ccccc3c2Cl)CC1,nt,82%,?,-9%,13µM*,0%
CC1CCCN(S(=O)(=O)c2ccc(NC(=O)c3cccc(-n4cnnn4)c3)cc2)C1 (centres undefined),11%,11%,12µM*,-20%,?,-1%
O=C(CCCN1C(=O)NC2(CCCC2)C1=O)NCc1ccccc1,nt,13%,?,-9%[11.6 µM],?,-2%
Cc1ccc2nc(-c3cccnc3)c(Nc3ccccc3C)n2c1,nt,-4%,?,18%,-10%,1%
COCCn1c(SCC(=O)Nc2ccc(S(=O)(=O)N(C)C)cc2)nc2ccccc21,2%,4.1µM*,nt,-16%,-18%,-6%
Cc1ccc(OCC(=O)NNC(=S)NC(=O)C2CC2)c(C)c1,-105%,15µM*,?,nt,nt,-20%
Cc1nn(-c2ccccc2)c(NC(=O)c2cccs2)c(-c2ccccc2Cl)c1=O,2%,4%,40%,-10%,7%,0%
COc1cc(C(CCN2CCCC2)c2c(OC)cc(OC)c3ccc(=O)oc23)cc(OC)c1OC (centres undefined),-2%,10µM*,?,8%,2µM*,10%
CCC(COC(=O)NC)NC(=O)Oc1ccccc1 (centres undefined),-1%,4.7µM*,57%,1%,15%,-2%
CCOC(=O)CSc1nc2c(sc(=S)n2-c2ccccc2OC)c(=O)n1Cc1ccco1,16%,9%,?,-24%,2.8µM*,17%
O=C(CCCn1c(=O)[nH]c2cc(Cl)ccc2c1=O)NCCCN1CCN(c2ccc(F)cc2)CC1,nt,13%,?,-5%,7.9µM*,-1%
CCOC(=O)CC/C(C)=N\N=C1\SC(CC(=O)O)C(=O)N1c1ccccc1 (centres undefined),4%,?,?,-3%,11%,0%
CC(C)CN1CCC(=O)N([C@H](COc2ccccc2)c2ccccc2)CC1,-10%,?,?,-6%,-16%,0%
CC(=O)Nc1ccc(NC(=O)CSc2ccc([N+](=O)[O-])cn2)cc1,11%,22%,-2%,-12%,20%,-1%
SMILES,NS1 inh,Pf growth 96h,Pf growth 48h,AMA1 RON2 block,HCV inhibitor,SARS PLP yeast
O=C(NC1CCN(Cc2ccccc2)CC1)c1ccccc1Cl,-7%,?,11%,-3%,14%,3%
COc1ccc(C2COc3cc(O)ccc3C2)c(OC)c1O (centres undefined),nt,nt,nt,?,11%,nt
COc1ccc(CN2CCC(C(=O)Nc3ccc(Oc4ccccc4)nc3)CC2)cc1F,5%,?,?,3%,2.5µM*,-4%
CCOc1ccc(C)cc1S(=O)(=O)n1nc(C)cc1C,nt,10%[5.75 µM],18%,0%,17%,1%
O=C(Nc1cc(S(=O)(=O)N2CCCC2)ccc1Cl)c1cc(F)c(F)c(F)c1F,nt,nt,nt,-3%,?,-6%
CN1CCN(c2ccc(NC(=O)Oc3ccccc3)cc2)CC1,-7%,?,nt,-28%,18%,-3%
N#Cc1csc(CCNC(=O)c2ccccc2)n1,nt,nt,nt,-4%,nt,nt
CCn1c(CN2CCN(Cc3ccc(C)cc3)C(CCO)C2)nc2ccccc21 (centres undefined),3%,?,-17%,27%,-14%,-1%
C=CCCC(=O)Nc1nc(C)c(-c2csc(Nc3cc(OC)ccc3OC)n2)s1,17%,13µM*,?,-14%,3.2µM*,-6%
COc1ccc(-c2onc3ccc(C(=O)/C=C/N(C)C)cc23)cc1,6%,?,10µM*,1%,-18%,-4%
c1cncc(N=c2scc(-c3cccc4ccccc34)n2CCCn2ccnc2)c1,-3%,9.3µM*,9.3µM*,11%[2.32 µM],?,8%
O=C(C1CCC(C(=O)N2CCc3ccccc32)CC1)N1CCc2ccccc21 (centres undefined),2%,8.3µM*,2%,2%,-1%,3%
OC(CNC1CCCCC1)COCCOc1ccc(Br)cc1 (centres undefined),7%,12µM*,10µM*,-5%,7.9µM*,0%
CCOC(=O)N1CCC(N2CCCC(C(=O)c3ccc4cc(OC)ccc4c3)C2)CC1 (centres undefined),0%,?,8.3µM*,-15%,?,2%
CCC(=O)NC(/C=C/c1ccccc1)c1cc([N+](=O)[O-])c2cccnc2c1O (centres undefined),-1%,-5%,9%,nt,0%,2.2µM*
Cc1cc(NC(=O)CSc2cn(CC(=O)N(C(C)C)C(C)C)c3ccccc23)no1,12%,?,0%,-3%,?,0%
O=C(NCc1ccc(F)cc1)N1CCc2ccccc2C1,-8%,-21%,20%,14%,-1%,-4%
COCCN(C(=O)C1CC(=O)N(Cc2ccccc2)C1)c1nc(-c2ccc([N+](=O)[O-])cc2)cs1 (centres undefined),nt,?,13µM*,-19%,?,-2%
